Results published in PubChem BioAssay.

Each molecule was assayed on Fibrinogen (Alexa647-labelled) (assay: fibrinogen binders on compound microarrays, profiling panel, artefact control for SMM control-protein annotation, biochemical, small-molecule microarray, 635/667 nm fluorescence (AID 1131;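 note: z-score merges 667 nm fluorescence with per-spot signal-to-noise over triplicate slides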)). Conditions: fibrinogen-A647 binding fluorescence, higher = more signal.
Work on [N-]=[N+]=Nc1ccccc1[C@H]1OC(c2ccc(OCCCO)cc2)=N[C@@]1(Cc1ccccc1)C(=O)NCc1ccccc1 yielded a composite z-score of 0.997.
Work on COC(=O)C(CC#Cc1ccc2c(c1)[C@]1(C(=O)N2)[C@H](c2ccc(O)cc2)N2[C@H](c3ccccc3)[C@H](c3ccccc3)OC(=O)[C@H]2[C@@H]1C(N)=O)C(=O)OC yielded a composite z-score of -1.96.
Work on C=CCNC(=O)[C@H]1[C@@H]2C(=O)O[C@@H](c3ccccc3)[C@@H](c3ccccc3)N2[C@@H](c2ccc(OCCO)cc2)[C@]12C(=O)N(C(=O)OCCOC)c1ccc(C#CC3=CCCCC3)cc12 yielded a composite z-score of 0.968.
Work on COC(=O)[C@@]1(Cc2ccccc2)[C@H]2c3cc(C(=O)N(C)C)n(Cc4ccccn4)c3C[C@H]2CN1C(=O)c1ccccc1 yielded a composite z-score of 1.04.
Work on O=C(Nc1cc(Br)ccc1C(=O)NCc1cccc(O)c1)c1ccccc1 yielded a composite z-score of 0.828.
NCCCCCCNC(=O)[C@H]1C[C@H]2C(=O)N3CCC[C@H]3C(=O)N2[C@H]1c1ccc(O)cc1 was tested, and the composite z-score was 0.437.
With C#CCNS(=O)(=O)N(C)C the composite z-score was 0.276.
CCCC=C(CCC)[C@@H](NS(=O)(=O)CC)c1ccccc1 gave a composite z-score of 0.976.
For CN(C)CCCCCCNC(=O)[C@@H]1C[C@@H]2C(=O)NCC(=O)N2[C@@H]1c1ccc(O)cc1, the composite z-score was 0.842.
NC(=O)NCC#Cc1ccc2c(c1)[C@]1(C(=O)N2)[C@H](c2ccc(O)cc2)N2[C@H](c3ccccc3)[C@H](c3ccccc3)OC(=O)[C@H]2[C@@H]1C(N)=O was tested, and the composite z-score was -0.934.
In the case of COCCCNC(=O)[C@@]1(C)c2ccccc2C(=O)N(c2ccc(C)cn2)[C@H]1c1ccc(CO)cc1, the composite z-score is reported as -1.03.
